Screening results from PubChem.
Tau fibril ThT = blocks human tau fibril formation measured by thioflavin T; 270,000 tested, 2.1% active; Potency, µM (top dose mostly 57.4 µM), usual class: inhibitors; recombinant tau K18 P301L, heparin-induced fibrillization, ThT fluorescence; AID 1460; further: nearly all actives have a fitted effect of over 55% in size
Target sequence (P10636 561-689 P618L limits assumed): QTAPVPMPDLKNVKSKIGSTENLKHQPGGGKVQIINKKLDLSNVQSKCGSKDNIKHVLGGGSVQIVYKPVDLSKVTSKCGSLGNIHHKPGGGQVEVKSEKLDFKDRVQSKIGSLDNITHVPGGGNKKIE
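In this qHTS, human K18 P301L tau is incubated with compound and heparin for 6 hr at 37 C, and Thioflavin T fluorescence then reports fibril load.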
Tau fibril FP = tau fibrillization inhibition (FP); AID 1468; 280,000 tested, 0.39% active; K18 P301L tau heparin fibrillization, Alexa594 FP, 6 h; Potency, µM (highest dose often 57.7 µM), most hits filed as inhibitors; further: nearly all actives have a fitted effect of over 55% in size
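Read-out: fluorescence polarization of Alexa 594-labeled tau (0.24 uM), 555 nm excitation, 632 nm emission. Mixtures held 15 uM unlabeled K18 P301L, compound and 20 uM heparin, pH 7 acetate buffer, incubated 6 hr at 37 C.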
Tau fluor counter = counter-screen for tau fibril formation inhibitors; 280,000 tested, 0.93% active; tau K18 P301L Alexa594 fluorescence, heparin fibrillization; Potency, µM (highest dose often 57.7 µM); AID 1463; further: nearly all actives have a fitted effect of over 55% in size
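Human tau K18 P301L (15 uM unlabeled, 0.24 uM Alexa 594-labeled) in 100 mM sodium acetate pH 7 with 20 uM heparin, 6 hr at 37 C. ThT 30 uM added, 1 hr ambient; Alexa 594 FP and total fluorescence read at 555/632 nm.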
G9a inh = blocks human histone lysine methyltransferase G9a; Q96KQ7; G9a H3K9 monomethylation, AlphaScreen, 2 h; Potency, µM (doses to about 102 µM), actives largely listed as inhibitors; 350,000 tested, 8.8% active; further: nearly all actives have a fitted effect of over 75% in size
Target sequence (Q96KQ7 913-1193 limits assumed): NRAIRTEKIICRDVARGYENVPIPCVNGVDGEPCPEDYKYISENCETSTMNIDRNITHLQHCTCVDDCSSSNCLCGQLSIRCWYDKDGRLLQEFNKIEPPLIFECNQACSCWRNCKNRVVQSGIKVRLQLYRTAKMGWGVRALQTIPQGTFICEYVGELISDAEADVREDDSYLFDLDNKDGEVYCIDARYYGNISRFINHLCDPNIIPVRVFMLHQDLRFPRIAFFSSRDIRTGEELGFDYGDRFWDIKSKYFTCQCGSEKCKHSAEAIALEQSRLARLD
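Chemiluminescent proximity detection of H3K9 monomethylation, read after 10 min bead incubation in the dark. Reaction: 20 nM G9a, 500 nM biotin-H3K9 peptide, 20 uM SAM cofactor, 2 h, room temperature, following 15 min enzyme-compound preincubation.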
Coupling enz = counter-screen for Giardia aldolase inhibitors: coupling enzyme system; 290,000 tested, 0.67% active; AID 2472; activity change, negative = inhibition, % at 58.2 µM, hits read low; coupling enzyme system counterscreen, AmpLite Red fluorescence; in the data active means activity change below about -30%
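Counterscreen lacking aldolase: glyceraldehyde-3-phosphate coupling-enzyme reagent preincubated 10 min at RT with compound (at 57.5 uM final), then substrate/coupling system with AmpLite Red added; fluorescence read at 525/598 nm after 20 min RT.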
Sfp inh = inhibitors of Bacillus subtilis Sfp phosphopantetheinyl transferase; Biochemical Sfp PPTase activity, qHTS; Q9F4F7; 310,000 tested, 3.5% active; Potency, µM, actives largely listed as inhibitors;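 further: the enzyme is Sfp with the accession as filed and its product quenches rhodamine fluorescence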
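Reaction rates are the 30-min fluorescence difference (ex 525, em 598 nm) in wells containing 15 nM Sfp, 5 uM rhodamine-CoA and 12.5 uM BHQ-2-YbbR at pH 7.6 with 10 mM MgCl2.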
Hits are given with their value; n = inactive; u = inconclusive; x = no result given; [ ] = another dose, or the depositor's remark. Compounds with a hit are over-represented: about 11% of the library has one in this group of screens. Unless noted, the call rests on the fitted dose curve; in most records, active means well fitted curve in the direction sought with a large enough effect; inconclusive means small, poorly fitted or top-dose-only effect, or another doubt; inactive means no such curve, though single readings can be large; an effect the other way counts as inactive or inconclusive.

SMILES	Tau fibril ThT	Tau fibril FP	Tau fluor counter	G9a inh	Coupling enz	Sfp inh
COc1ccc(C(=O)NC(=S)Nc2ccc(N3CCOCC3)cc2)cc1Cl	x	x	x	25.1µM	n	n
O=C(CO/N=C/c1cccc([N+](=O)[O-])c1)Nc1ccc2ccccc2c1	u	n	12.6µM[quencher]	0.891µM	n	u
C=C(C(C)=O)C(O)c1cccc(Br)c1 (centres undefined)	n	n	n	x	n	n
COc1ccc(OC)c(NC(=O)CSc2ccc(-c3sc(C)nc3C)nn2)c1	u	n	n	n	x	x
N#CC1=C(SCC(=O)Nc2ccc(C(=O)O)cc2)NC(=O)CC1c1ccco1 (centres undefined)	n	n	n	x	n	32µM
O=C(NCC(=O)N(Cc1cccs1)C(C(=O)NC1CCCC1)c1ccncc1)c1ccco1 (centres undefined)	u	u	n	u	n	25µM
COc1ccc(C(=O)NCC(c2ccco2)S(=O)(=O)c2ccc(F)cc2)cc1 (centres undefined)	n	u	n	n	x	x
COc1ccccc1CNc1ncc(-c2ccc(F)cc2)n1C	x	x	x	u	n	n
O=c1ccc2[n+]([O-])c3ccc(O)cc3oc-2c1	13µM	n	2µM[fluorescent]	10µM	n	u
COc1cccc(NC(=O)C2CCCN(S(=O)(=O)c3cn(C(C)C)cn3)C2)c1 (centres undefined)	n	n	n	n	x	x
Cc1ccc(/C=C/C(=O)Nc2ccc3nc(N4CCC(C)CC4)cc(C)c3c2)cc1	2.5µM	n	6.3µM[quencher]	n	x	x
CC12CCC=CC1C(c1ccc3ccccc3c1C=Cc1ccccc1)N(Cc1ccccc1)C2=O (centres undefined)	x	x	x	x	n	n
CC(C)c1ccc(NC2CCCN(C(=O)c3ccnc(Cl)c3)C2)cc1 (centres undefined)	x	x	x	25.1µM	n	n
Cc1nc2ccccc2n1CCc1nc2c3ccccc3nc(SCc3ccc(F)cc3)n2n1	n	n	n	n	x	x
Cc1nn(-c2ccccc2)c(Cl)c1/C=C1\C(=O)N(C)C(=S)N1C	n	n	n	u	n	n
CN(C)C(=S)Nc1cccc(-c2n[nH]c(=S)o2)c1	n	n	n	22.4µM	n	n
CCOC(=O)C1(C)Oc2ccccc2C(C(=O)OC)=C1C(=O)OC (centres undefined)	n	n	n	28.2µM	n	n
CCc1ccc(Nc2ccc(S(=O)(=O)N3CCOCC3)cc2[N+](=O)[O-])cc1	u	u	n	28µM	n	n
CC1=C(C#N)C(c2cccnc2)C2=C(N1)c1ccccc1C2=O (centres undefined)	u	n	n	35µM	n	n
O=C(CO/N=C/c1cccc([N+](=O)[O-])c1)NC1CCCCC1	n	n	n	u	n	n
O=S(=O)(c1ccc(Br)cc1)N1CCn2cccc2C1c1ccc(Br)cc1 (centres undefined)	n	u	n	n	x	x
COC(=O)CCNC(=O)Cc1ccc(S(=O)(=O)N2CCCCC2)s1	x	x	x	50µM	x	x
NC(Cc1ccccc1)C(=O)N1CCCCC1 (centres undefined)	x	x	x	n	n	n
COc1ccc(C(=O)CN2CCN(c3ccc(Cl)cc3)CC2)cc1OC	x	x	x	22µM	n	79µM
O=C(Cc1csc2ccccc12)NCc1ccc(F)cc1	n	n	n	n	x	x
SMILES	Tau fibril ThT	Tau fibril FP	Tau fluor counter	G9a inh	Coupling enz	Sfp inh
C/C(=N\NC(=O)CC#N)c1cc2ccccc2oc1=O	n	n	n	n	n	u
CCOc1ccc(CCNC(=O)COc2cccc(-n3cnnn3)c2)cc1OCC	x	x	x	n[0.501 µM]	x	x
Cc1cccc(-c2nsc(SCC(=O)NCc3ccco3)n2)c1	n	n	n	32µM	n	u
COc1cc(CN2CCCCC2C(=O)Nc2ccc(Oc3ccccc3)nc2)ccc1O (centres undefined)	x	x	x	5.6µM	n	n
O=C(Nc1cccc(-c2csc(Nc3ccccc3)n2)c1)c1ccccc1	u	n	13µM[quencher]	n	n	n
CC1=CCC2C(=O)N(c3ccc(OC(=O)c4ccco4)cc3)C(=O)C2C1 (centres undefined)	n	n	n	n	n	n
CN1CCCN(S(=O)(=O)c2cccc(C#N)c2)CC1	x	x	x	56.2µM	n	n
Cc1ccc(-n2c(-c3ccc(Cl)cc3Cl)n[nH]c2=S)cc1	x	x	x	x	n	n
Cc1cc(OCC(=O)OCC(=O)N(C)Cc2ccccc2C)ccc1Cl	x	x	x	n[12.7 µM]	x	x
CCOC(=O)N1CCC2(CC1)C(C#N)=C(N)Oc1c2c(C)nn1-c1cccc(Cl)c1	22.4µM	n	u	u	n	n
